These results are taken from PubChem BioAssay (NCATS).

Inconclusive results are not listed. Entries that show only a call come without a potency. Active and inactive are the calls of the source. Calls follow the shape of the full dose curve; tested in HEK293 reporter line.

The nature of this assay: qHTS for Inhibitors of the Functional Ribonucleoprotein Complex (vRNP) of Lassa (LASV) Arenavirus: LASV Primary Screen - GLuc reporter signal (AID 1347082). Also: nearly all actives have a fitted effect of over 60% in size. The following applies: LASV minigenome vRNP, Gaussia luciferase reporter; series mostly up to 57.5 µM. Background: In qHTS, concentration-response curves come from the screen itself.
On to `COc1ccc2[nH]cc(CCNC(C)=O)c2c1`, for which the Potency entry is “inactive”.

Regarding `CC(=O)Nc1ccc(/C=N/NC(N)=S)cc1`, the Potency entry was “inactive”.

Turning to `Cc1cc2cc3c(C)cc(=O)oc3c(C)c2o1`, the Potency entry is “inactive”.

Regarding `CCc1cc(S(=O)(=O)O)c2cc(C(C)C)cccc1-2`, the Potency result is “inactive”.

For the compound `CN(C)[C@@H]1C(=O)C(C(N)=O)=C(O)[C@@]2(O)C(=O)C3=C(O)c4c(O)cccc4C[C@H]3C[C@@H]12`, the Potency result was “inactive”.

As for `C[C@]12CCC(=O)C=C1CC[C@H]1[C@@H]3CC[C@](O)(C(=O)CO)[C@@]3(C)C[C@H](O)[C@@]12F`, the Potency entry is “inactive”.

Take `CC(COc1ccccc1)NN` (stereo not drawn): the Potency entry was “inactive”.

In the case of `CC(CC(C#N)(c1ccccc1)C(C)C)N(C)C` (stereo not drawn), the Potency result was “inactive”.

On to `NCc1ccc(S(N)(=O)=O)cc1`, for which the Potency result was “inactive”.

On to `CC12CCC(CC1)C(C)(C)O2`, for which the Potency result is “inactive”.

With `Cc1ccnc(NS(=O)(=O)c2ccc(N)cc2)n1`, the Potency entry is “inactive”.

With `COc1ccnc(CS(=O)c2nc3ccc(OC(F)F)cc3[nH]2)c1OC` (stereo not drawn), the Potency result is “inactive”.

Take `CN1CCN(c2c(F)cc3c(=O)c(C(=O)O)cn4c3c2SCC4)CC1`: the Potency entry was “inactive”.

As for `C[N+](C)(C)CCCCCC[N+](C)(C)C`, the Potency entry was “inactive”.

With `CN1[C@@H]2CCC[C@@H]1CC(NC(=O)c1nn(C)c3ccccc13)C2` (stereo partly drawn), the Potency entry was “inactive”.

For `OCc1ccc(Cl)cc1Cl`, the Potency entry was “inactive”.

`CC(=O)NC(=O)c1ccccc1O`: the Potency result is “inactive”.

Regarding `NCCCC[C@H](N[C@@H](CCc1ccccc1)C(=O)O)C(=O)N1CCC[C@H]1C(=O)O`, the Potency result was “inactive”.

On to `O=c1[nH]cnc2[nH]ncc12`, for which the Potency result is “inactive”.

As to `CCC(C(=O)OCCN(CC)CC)c1ccccc1` (stereo not drawn), the Potency result is “inactive”.

Consider `O=C(Oc1ccccc1)c1ccccc1O`, for which the Potency result is “inactive”.

As to `CN1CCN(N)CC1`, the Potency entry is “inactive”.

On to `COc1ccc(C2CNC(=O)C2)cc1OC1CCCC1` (stereo not drawn), for which the Potency result was “inactive”.

Regarding `Cc1c(C(=O)NCCO)[n+](=O)c2ccccc2n1[O-]`, the Potency entry is “inactive”.

With `CC(=O)O[C@]1(C(C)=O)CC[C@H]2[C@@H]3C[C@H](C)C4=CC(=O)CC[C@]4(C)[C@H]3CC[C@@]21C`, the Potency entry was “inactive”.

With `CN1C(C)(C)CCCC1(C)C`, the Potency result was “inactive”.

For `Cc1ccc(-c2ccccc2C#N)cc1`, the Potency result was “inactive”.

Consider `Cc1c(I)c(=O)n(-c2ccccc2)n1C`, for which the Potency result was “inactive”.

`O=C(CS(=O)Cc1ccco1)NC/C=C\COc1cc(CN2CCCCC2)ccn1` (stereo not drawn): the Potency entry was “inactive”.

With `CC(C)(C)NCC(O)c1cc(O)cc(O)c1` (stereo not drawn), the Potency entry was “inactive”.

On to `COCCOCC(OC)OC`, for which the Potency result was “inactive”.

Take `COc1cc(OC)c(C(=O)CCCN2CCCC2)c(OC)c1`: the Potency entry was “inactive”.

Turning to `CCN1CC(CCN2CCOCC2)C(c2ccccc2)(c2ccccc2)C1=O` (stereo not drawn), the Potency entry is “inactive”.

As to `CCOC(=O)Oc1ccc(CCNC(=O)[C@H](CCSC)NC(C)=O)cc1OC(=O)OCC`, the Potency result was “inactive”.

As for `CC(C)CCOC(=O)c1ccc(N(C)C)cc1`, the Potency result is “inactive”.

Regarding `O=C(CCCl)NCc1ccccc1`, the Potency result is “inactive”.

Take `NS(=O)(=O)c1cc(C(=O)O)cc(N2CCCC2)c1Oc1ccccc1`: the Potency entry was “inactive”.

Regarding `Cc1ccc(C(=O)C(=O)O)cc1C`, the Potency entry is “inactive”.
